Data on 40 molecules can be found in PubChem BioAssay (Tox21).

Each structure is given as a SMILES string. “And” between values parts separate entries of the source, which are not always exact repeats. Identical values can stand only once. Inconclusive results are not listed. Entries that show only a call come without a potency. Some compounds were tested as several samples or in several runs, with calls that do not always agree. The source made the active and inactive calls. Calls come from the whole dose curve; as a rule, active = well fitted cell-killing curve with a large enough effect in the repeat runs; inconclusive = weak or mixed curves, or effect the other way; inactive = flat fitted curve, though single readings scatter.
Potency is the fitted concentration of half-maximal effect.

A short description of this experiment: qHTS RealTime-Glo MT Cell Viability Assay in HEK293 cells - 8 hour (AID 1224887). For activity change, negative = cytotoxicity: top concentration of the series differs between compounds. Note: nearly all actives have a fitted effect of over 50% in size. To be noted: RealTime-Glo luminescence; series mostly up to 76.8 µM; activity change, negative = cytotoxicity: at the top concentration. An excerpt: U.S. Tox21 Program National Center for Advancing Translational Sciences [NCATS] NIH Chemical Genomics Center [NCGC] U.S. Environmental Protection Agency [EPA] National Institutes of Environmental Health Sciences [NIEHS] National Toxicology Program [NTP] U.S. Food and Drug Administration [FDA] Tox21 Assay Overview: Measure of cell viability is critical in the cell-base assay. Analysis of cell viability is necessary for the characterization of cell responses to cytotoxic drugs and environmental stress. A RealTime-Glo MT Cell Viability Assay to monitor cell viability in real time of continues cell culture during 40 hours of compound treatment was used to screen Tox21 10K library compounds in Hek293 cells. The RealTime-Glo MT Cell Viability Assay is a nonlytic, homogeneous, bioluminescent method to measure cell viability in real time using a simple, plate-based method. The assay involves adding NanoLuc luciferase and a cell-permeant prosubstrate to cells in culture. Viable cells reduce the proprietary prosubstrate to generate a substrate for NanoLuc luciferase. This substrate diffuses from cells into the surrounding culture medium, where it is rapidly used by the NanoLuc Enzyme to produce a luminescent signal. The signal correlates with the number of viable cells, making the assay well suited for cytotoxicity studies.
Tox21 Assay Protocol Summary: The mixture of Hek293 cell suspension and reagents were dispensed at 600cells/6 ul/well in 1536-well tissue culture treated black solid bottom plates using a Multidrop dispenser. After the assay plates were incubated at a 37 C/5% CO2 incubator for 5 hours, 23 nL of compounds dissolved in DMSO, positive and negative controls was transferred to the assay plate by a pintool work station. The plates were incubated at 37 C for 40 hours. The luminescence intensity were measured at 0h, 8h, 16h, 24h, 32h and 40h time points using ViewLux plate reader during compound treatment.
For orientation: qHTS replaces the single test concentration by a dilution series.
For the molecule `O=Nc1ccc(O)cc1`, the Potency was 24 µM (active) and inactive.
For the molecule `Clc1cc(Cl)c(Cl)cc1Cl`, the Potency entry is “inactive”.
Regarding `NCCNCCNCCNCCN`, the Potency entry is “inactive”.
As for `Cc1cc(Cc2ccc(N)c(C)c2)ccc1N`, the Potency result was “inactive”.
On to `CCc1ccccc1O`, for which the “activity change, negative = cytotoxicity” value was -9.16% (inactive).
The same measure, in the same setting: the figure for `CCCCC(CC)COC(=O)/C=C\C(=O)OCC(CC)CCCC` (stereo not given) is -22.9% (inactive).
Consider `CC1CC(OC(=O)c2ccccc2O)CC(C)(C)C1` (stereo not given), for which the Potency entry is “inactive”.
On to `CCOC(=O)/C=C\C(=O)OCC`, for which the Potency entry was “inactive”.
The same measure, in the same setting: the entry for `C=C(C)C(=O)OCCCCCCCCCCCC` is “inactive”.
`CN(C)c1ccc(C(=N)c2ccc(N(C)C)cc2)cc1`: the Potency result was “inactive”.
In the case of `CCCCCCCCCCCCOCC1CO1` (stereo not given), the Potency result was “inactive”.
As for `CCCCC/C=C\C/C=C\CCCCCCCC(=O)OC`, the “activity change, negative = cytotoxicity” value is 3.28% (inactive).
In the case of `c1ccc2[nH]cnc2c1`, the Potency result was “inactive”.
Same read-out and setting: the entry for `Cn1c([N+](=O)[O-])cnc1COC(N)=O` is “inactive”; for `c1ccc2ccccc2c1` it is “inactive”; for `O=C1N=C(O)CN1/N=C/c1ccc(-c2ccc([N+](=O)[O-])cc2)o1` it is “inactive”.
The same measure, in the same setting: the entry for `CC1(C)O[C@@H]2C[C@H]3[C@@H]4C[C@H](F)C5=CC(=O)CC[C@]5(C)[C@H]4[C@@H](O)C[C@]3(C)[C@]2(C(=O)CO)O1` is “inactive”.
`CCCCC(CC)COC(=O)CCCCCCCC(=O)OCC(CC)CCCC` (stereo not given): the “activity change, negative = cytotoxicity” value was -3.86% (inactive).
As for `CCOC(=O)[C@H](CCc1ccccc1)N[C@@H](C)C(=O)N1Cc2ccccc2C[C@H]1C(=O)O`, the Potency result was “inactive”.
On to `CC(C)(CO)COC(=O)C(C)(C)CO`, for which the Potency entry was “inactive”.
Still for that read-out and setting: the entry for `CCCCCCCCCCC=CC1CC(=O)OC1=O` (stereo not given) is “inactive”; for `CN(C)c1cccc(O)c1` it is “inactive”; for `OCC1CCCO1` (stereo not given) it is “inactive”.
Same read-out and setting: the entry for `CC(=O)[C@@]1(O)CC[C@H]2[C@@H]3CCC4=CC(=O)CC[C@]4(C)[C@H]3CC[C@@]21C` is “inactive”; for `CS(=O)(=O)Nc1ccc([N+](=O)[O-])cc1Oc1ccccc1` it is “inactive”; for `CC(C)NCC(O)COc1cccc2ccccc12` (stereo not given) it is “inactive”.
As for `O=C(Cl)c1c(Cl)c(Cl)c(C(=O)Cl)c(Cl)c1Cl`, the Potency entry was “inactive”.
Consider `CCCCC(CC)C(=O)OCCOCCOCCOC(=O)C(CC)CCCC` (stereo not given), for which the “activity change, negative = cytotoxicity” value is -28.7% (inactive).
Turning to `CC(C)n1c(/C=C/[C@@H](O)C[C@@H](O)CC(=O)O)c(-c2ccc(F)cc2)c2ccccc21`, the Potency result was “inactive”.
For the molecule `Nc1cc(-c2ccncc2)c[nH]c1=O`, the Potency entry is “inactive”.
Still for that read-out and setting: the entry for `Cc1cc(O)cc(C)c1Cl` is “inactive”; for `CC1=C(/C=C/C(C)=C/C=C/C(C)=C/CO)C(C)(C)CCC1` it is “inactive”.
For `CCCCCCCCCCCCN`, the Potency result is “inactive and 38.9 µM (active)”.
On to `CCCCOCCOCCOC(=O)CCCCC(=O)OCCOCCOCCCC`, for which the Potency entry is “inactive”.
On the same count and under the same terms, the entry for `Cc1cc(NS(=O)(=O)c2ccc(N)cc2)no1` is “inactive”; for `CCCCCCC(C)(C)S` it is “inactive”.
The same measure, in the same setting: the entry for `O=[N+]([O-])c1cccc(Cl)c1` is “inactive”.
On the same count and under the same terms, the entry for `CC[Si](OC(C)=O)(OC(C)=O)OC(C)=O` is “inactive”; for `Oc1ccc2ccccc2c1` it is “inactive”.
Regarding `CC(C)(C)C(=O)C1C(=O)c2ccccc2C1=O`, the Potency result is “inactive”.
